Assay results reported in the supplement of paper PMC3898565.
± gives the uncertainty stated by the source.
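Also: viable cell number estimated from Alamar Blue fluorescence read at 560/90, part of a single-dose primary screen of an FDA-approved drug library.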

These compounds were tested on U87 (assay: cell viability relative to vehicle control; higher = less growth inhibition (less active)). Conditions: 10 µM; 72 h.
With CC[N+](C)(CC)CCOC(=O)C(O)(c1ccccc1)C1CCCCC1 (centres undefined) the cell viability was 109 ± 1.3%.
CN1CCCC(n2nc(Cc3ccc(Cl)cc3)c3ccccc3c2=O)CC1 (centres undefined) gave a cell viability of 99 ± 2.2%.
Cc1c(O)c(=O)ccn1C showed a cell viability of 102 ± 5.2%.
With CCCCCCNC(=O)n1cc(F)c(=O)[nH]c1=O the cell viability was 55.1 ± 2.6%.
For CCC(=O)NS(=O)(=O)c1ccc(-c2c(-c3ccccc3)noc2C)cc1, the cell viability was 108.7 ± 0.37%.
COc1ccc2c(c1)c(CC(=O)O)c(C)n2C(=O)c1ccc(Cl)cc1 [Indomethacin] gave a cell viability of 105.6 ± 0.41%.
Compound CC(=O)O[C@]1(C(C)=O)CC[C@H]2[C@@H]3C=C(C)C4=CC(=O)CC[C@]4(C)[C@H]3CC[C@@]21C has a cell viability of 101 ± 1.2%.
In the case of CN1CCN(C2=Nc3cc(F)ccc3Cc3ccccc32)CC1 [Fluperlapine], the cell viability is reported as 106 ± 3.3%.
Work on CO[C@H]1/C=C/O[C@@]2(C)Oc3c(C)c(O)c4c(c3C2=O)C2=NC3(CCN(CC(C)C)CC3)NC2=C(NC(=O)/C(C)=C\C=C\[C@H](C)[C@H](O)[C@@H](C)[C@@H](O)[C@@H](C)[C@H](OC(C)=O)[C@@H]1C)C4=O yielded a cell viability of 104 ± 2.1%.
CC(C)c1ccc2c(c1)c(SC(C)(C)C)c(CC(C)(C)C(=O)O)n2Cc1ccc(Cl)cc1 gave a cell viability of 99 ± 1.3%.
COC(=O)Nc1nc2cc(C(=O)c3ccc(F)cc3)ccc2[nH]1 gave a cell viability of 30 ± 7.6%.
In the case of COc1cc(N)c(Cl)cc1C(=O)NC1CCN(CCCOc2ccc(F)cc2)CC1OC (centres undefined) [Cisapride], the cell viability is reported as 103.5 ± 0.4%.
With COC(=O)C1=C(C)NC(C)=C(C(=O)OCC(C)C)C1c1ccccc1[N+](=O)[O-] (centres undefined) [Nisoldipine] the cell viability was 48.4 ± 5%.
With COc1cc(CNC(=O)CCCC/C=C/C(C)C)ccc1O [Capsaicin] the cell viability was 109 ± 1.5%.
CC(C)(C)C(O)/C=C/c1ccc2c(c1)OCO2 (centres undefined) [Stiripentol] showed a cell viability of 105.6 ± 0.6%.
Compound N[C@@H](C(=O)N[C@@H]1C(=O)N2C(C(=O)O)=C(CSc3cn[nH]n3)CS[C@H]12)c1ccc(O)cc1 has a cell viability of 105 ± 2.1%.
CC(C(=O)O)c1ccc(CC2CCCC2=O)cc1 (centres undefined) gave a cell viability of 99.3 ± 2.7%.
Compound Cc1occc(=O)c1O has a cell viability of 106 ± 1.4%.
CCS(=O)(=O)CCn1c([N+](=O)[O-])cnc1C gave a cell viability of 101 ± 1.7%.
CC(=O)[C@H]1CC[C@H]2[C@@H]3CCC4=CC(=O)CC[C@]4(C)[C@H]3CC[C@]12C was tested, and the cell viability was 107 ± 3%.
CSc1nc2cc(Cl)c(Oc3cccc(Cl)c3Cl)cc2[nH]1 was tested, and the cell viability was 103 ± 2.5%.
With Cc1sc(N)c(C(=O)c2cccc(C(F)(F)F)c2)c1C the cell viability was 109 ± 1.8%.
With OCCN1C[C@H](O)[C@@H](O)[C@H](O)[C@H]1CO the cell viability was 123 ± 2.4%.
Work on C=C1/C(=C\C=C2/CCC[C@]3(C)[C@@H]([C@H](C)CCCC(C)(C)O)CC[C@@H]23)C[C@@H](O)C[C@@H]1O yielded a cell viability of 105 ± 2.2%.
With Cc1cccc(C)c1NC(=O)C(C)N (centres undefined) the cell viability was 104 ± 2.3%.
Work on CC[C@H]1OC(=O)[C@H](C)[C@@H](O[C@H]2C[C@@](C)(OC)[C@@H](O)[C@H](C)O2)[C@H](C)[C@@H](O[C@@H]2O[C@H](C)C[C@H](N(C)C)[C@H]2O)[C@](C)(OC)C[C@@H](C)C(=O)[C@H](C)[C@@H](O)[C@]1(C)O yielded a cell viability of 107 ± 1.2%.
In the case of CCC1=C[C@H]2CN(C1)Cc1c([nH]c3ccccc13)[C@@](C(=O)OC)(c1cc3c(cc1OC)N(C)[C@H]1[C@@](O)(C(=O)OC)[C@H](OC(C)=O)[C@]4(CC)C=CCN5CC[C@]31[C@@H]54)C2 [Vinorelbine Bitatrate], the cell viability is reported as 18 ± 5%.
In the case of CC(=O)Oc1ccccc1C(=O)Nc1ncc([N+](=O)[O-])s1, the cell viability is reported as 103 ± 2.3%.
Work on COc1cc2nc(N3CCN(C(=O)C4CCCO4)CC3)nc(N)c2cc1OC (centres undefined) [Terazosin] yielded a cell viability of 100.6 ± 0.86%.
CC(C)Oc1ccc2c(=O)c(-c3ccccc3)coc2c1 gave a cell viability of 101 ± 2.6%.
For CN1C2CCCC1CC(NC(=O)c1nn(C)c3ccccc13)C2 (centres undefined), the cell viability was 108 ± 0.83%.
CC1=Nc2ccc(Cl)cc2S(=O)(=O)N1 gave a cell viability of 101 ± 1.6%.
With CN(C/C=C/C#CC(C)(C)C)Cc1cccc2ccccc12 the cell viability was 103 ± 1.4%.
Cc1ncc([N+](=O)[O-])n1CCO gave a cell viability of 104 ± 1.2%.
With C=CC1=C(C(=O)O)N2C(=O)[C@@H](NC(=O)/C(=N\OCC(=O)O)c3csc(N)n3)[C@H]2SC1 the cell viability was 103.9 ± 0.8%.
CC(C)/N=c1\cc2n(-c3ccc(Cl)cc3)c3ccccc3nc-2cc1Nc1ccc(Cl)cc1 showed a cell viability of 51.3 ± 3%.
COc1ccccc1OCCNCC(O)COc1cccc2[nH]c3ccccc3c12 (centres undefined) [Carvedilol] gave a cell viability of 105 ± 2.2%.
Cc1c(OCC(F)(F)F)ccnc1C[S+]([O-])c1nc2ccccc2[nH]1 (centres undefined) gave a cell viability of 104.7 ± 0.78%.
For CCCCN1CCCC1CNC(=O)c1cc(C#N)c2ccccc2c1OC (centres undefined) [Nafadotride], the cell viability was 102 ± 1.5%.
